Test results taken from the supplement of paper PMC10849652.
The full data set covers some 8,800 targets. This sample favours those with a hit. About 0.5% of all pairs of compound and target were hits.

How the values were obtained:
Test in all cases: log2 fold change, soluble protein after heating vs DMSO (PISA); higher = thermal stabilisation; K562 lysate, 10 uM; active = over 0.2 and 3.5 SD of the protein, either way, in both replicates (recomputed)
[1] = compound: C#Cc1cccc(Nc2ncnc3cc(OCCOC)c(OCCOC)cc23)c1 [erlotinib]
Method in brief: (§1)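 Log-two fold change in thermal stability relative to solvent controls is reported from duplicates. For each sample, crude K562 extract from dounce-homogenised pellets in PBS pH 7.4 with 1 mM MgCl2, at 1 mg/mL protein, was treated with 10 μM compound for 30 min. Aliquots heated for 3 min across 48°C-58°C were pooled, brought to 0.5% NP-40 at 4°C and cleared at 21,000xg for 90 min. The supernatant was quantified by TMTpro 16plex LC-MS/MS with channel sums equalised.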

[2] = compound: C/C(=N\NC(=O)C1=CC(=CC=C1)S(=O)(=O)N2CCOCC2)/C3=C(C=CC(=C3)Cl)O
Method in brief: as §1

[3] = compound: C1=CC(=CC=C1C2=NC3=C(N2)C=C(C=C3)C(=O)N)OC4=CC=C(C=C4)Cl
Method in brief: as §1

[4] = compound: C1=CC2=C(C=CC(=C2)/C=C\3/C(=O)NC(=NCC4=CC=CS4)S3)N=C1
Method in brief: as §1

[5] = compound: C1=CC2=NC=CN=C2C=C1/C=C/3\C(=O)NC(=O)S3
Method in brief: as §1

[6] = compound: C1=CC=C(C=C1)C2=NC(=C(N2)C3=CC=NC=C3)C4=CC(=C(C=C4)Cl)O
Method in brief: as §1

[7] = compound: C1=CC=C2C(=C1)C3=NNC4=CC=CC(=C43)C2=O
Method in brief: as §1

[8] = compound: C1CCN(C1)C(=O)NC2=CC=CC(=C2)NC3=NC=C(C(=N3)NCCC4=CN=CN4)Br
Method in brief: as §1

[9] = compound: C1CN(CCC1(CC2=CC=C(C=C2)Cl)N)C3=NC=NC4=C3C=CN4
Method in brief: as §1

[10] = compound: C1COCCN1CCN2C3=CC=CC=C3N=C2NC(=O)C4=CC(=CC=C4)[N+](=O)[O-] [IRAK-1-4 Inhibitor I]
Method in brief: as §1

[11] = compound: C=CC(=O)N1CCC[C@@H](n2nc(-c3ccc(Oc4ccccc4)cc3)c3c(N)ncnc32)C1 [ibrutinib]
Method in brief: as §1

[12] = compound: CC(=O)c1cnc2ccc(-c3cc(Cl)c(O)c(Cl)c3)nc2c1N[C@H]1CC[C@H](CN(C)C)CC1
Method in brief: as §1

[13] = compound: CC(C)(C)Cn1c(N)nc2ccc(-c3[nH]c(C(C)(C)C)nc3-c3ccc(F)cc3)nc21 [ralimetinib]
Method in brief: as §1

[14] = compound: CC(C)(O)CC(=O)NCCn1ccc2ncnc(Nc3ccc(Oc4cccc(C(F)(F)F)c4)c(Cl)c3)c21
Method in brief: as §1

[15] = compound: CC(C)C1=C2N=C(C=C(N2N=C1)NCC3=CC=CC=C3)NCCCCCCN
Method in brief: as §1

[16] = compound: CC1=C(C(CC(=O)N1)C2=CC=C(C=C2)C(F)(F)F)C(=O)NC3=C(C=C4C(=C3)C=NN4)F
Method in brief: as §1

[17] = compound: CC1=C(C2=C(C=C1)C(=O)C3=CC=CC=C3N2CCCN)C
Method in brief: as §1

[18] = compound: CC1=C(C=C(C=C1)NC(=O)C2=CC(=CC=C2)C(C)(C)C#N)NC3=CC4=C(C=C3)N=CN(C4=O)C
Method in brief: as §1

[19] = compound: CC1=C(C=C(C=C1)NC(=O)C2=CC(=CC=C2)N(C)C)NC(=O)C3=CC=C(C=C3)O
Method in brief: as §1

[20] = compound: CC1=CC=C(C=C1)SC2=C3C=C(SC3=CN=C2)C(=O)N
Method in brief: as §1

Measured: log2 fold change

TTMP isoform 3 (UniProt Q5BVD1)
Chain of UniProt Q5BVD1 (Q5BVD1 whole entry, looked up): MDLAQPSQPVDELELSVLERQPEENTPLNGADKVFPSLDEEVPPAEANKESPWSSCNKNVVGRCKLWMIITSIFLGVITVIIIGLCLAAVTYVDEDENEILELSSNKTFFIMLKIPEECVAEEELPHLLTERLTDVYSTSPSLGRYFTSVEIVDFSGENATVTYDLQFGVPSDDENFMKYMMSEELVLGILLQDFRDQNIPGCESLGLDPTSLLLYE
inactive: [1] 0.121 | [2] -0.173 | [3] -0.023 | [4] -0.106 | [5] -0.026 | [6] -0.026 | [7] -0.08 | [8] -0.05 | [9] 0.086 | [10] 0.193 | [11] 0.09 | [12] 0 | [13] -0.034 | [14] -0.22 | [15] -0.038 | [16] -0.091 | [17] -0.02 | [18] 0.296 | [19] -0.004 | [20] -0.099

UBE2L6 (UniProt O14933)
Chain of UniProt O14933 (O14933 whole entry, looked up): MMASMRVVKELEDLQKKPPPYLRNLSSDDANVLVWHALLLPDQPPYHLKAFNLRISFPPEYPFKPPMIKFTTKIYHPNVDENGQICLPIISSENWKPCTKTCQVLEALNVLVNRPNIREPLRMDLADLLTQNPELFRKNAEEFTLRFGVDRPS
inactive: [1] 0.062 | [2] -0.03 | [3] 0.007 | [4] -0.003 | [5] -0.065 | [6] -0.001 | [7] 0.023 | [8] -0.014 | [9] 0.144 | [10] 0.047 | [11] 0.152 | [12] 0.012 | [13] -0.002 | [14] -0.041 | [15] -0.009 | [16] -0.033 | [17] -0.014 | [18] -0.019 | [19] -0.007 | [20] 0.002

UBA1 (UniProt P22314)
Chain of UniProt P22314 (P22314 whole entry, looked up): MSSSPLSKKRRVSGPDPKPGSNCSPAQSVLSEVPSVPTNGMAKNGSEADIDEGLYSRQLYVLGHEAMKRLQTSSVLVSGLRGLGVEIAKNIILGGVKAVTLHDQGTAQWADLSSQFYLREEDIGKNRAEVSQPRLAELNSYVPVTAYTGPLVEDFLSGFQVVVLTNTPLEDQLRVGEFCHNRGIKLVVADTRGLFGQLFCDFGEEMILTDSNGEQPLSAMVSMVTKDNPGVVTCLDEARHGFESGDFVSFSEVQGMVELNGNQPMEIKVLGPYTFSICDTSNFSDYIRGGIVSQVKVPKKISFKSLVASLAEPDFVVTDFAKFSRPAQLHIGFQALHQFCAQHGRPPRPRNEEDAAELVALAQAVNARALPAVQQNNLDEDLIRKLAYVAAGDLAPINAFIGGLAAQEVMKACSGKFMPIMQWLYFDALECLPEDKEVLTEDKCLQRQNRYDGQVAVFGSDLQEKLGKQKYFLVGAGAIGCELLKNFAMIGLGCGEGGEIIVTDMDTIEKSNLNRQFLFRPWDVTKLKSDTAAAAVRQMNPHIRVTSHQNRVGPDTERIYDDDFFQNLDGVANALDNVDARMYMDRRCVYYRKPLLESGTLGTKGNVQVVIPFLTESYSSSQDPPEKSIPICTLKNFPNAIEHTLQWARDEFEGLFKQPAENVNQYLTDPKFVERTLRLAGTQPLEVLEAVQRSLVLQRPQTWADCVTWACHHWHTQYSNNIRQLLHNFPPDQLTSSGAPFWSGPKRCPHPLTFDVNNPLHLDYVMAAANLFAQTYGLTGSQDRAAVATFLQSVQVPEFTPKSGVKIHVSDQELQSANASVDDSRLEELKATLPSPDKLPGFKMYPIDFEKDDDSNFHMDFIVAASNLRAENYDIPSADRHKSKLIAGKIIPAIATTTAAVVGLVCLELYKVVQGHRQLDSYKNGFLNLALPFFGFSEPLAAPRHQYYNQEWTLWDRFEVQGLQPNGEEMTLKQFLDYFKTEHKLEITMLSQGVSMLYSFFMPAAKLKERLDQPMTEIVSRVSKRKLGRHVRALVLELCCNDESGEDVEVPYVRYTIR
inactive: [1] 0.034 | [2] 0.017 | [3] -0.022 | [4] 0.003 | [5] 0.004 | [6] 0.002 | [7] -0.044 | [8] 0 | [9] 0.02 | [10] -0.013 | [11] -0.002 | [12] 0.003 | [13] 0.053 | [14] 0 | [15] 0.027 | [16] -0.018 | [17] 0.006 | [18] 0 | [19] 0.015 | [20] 0.02

TPX2 (UniProt Q9ULW0)
Chain of UniProt Q9ULW0 (Q9ULW0 whole entry, looked up): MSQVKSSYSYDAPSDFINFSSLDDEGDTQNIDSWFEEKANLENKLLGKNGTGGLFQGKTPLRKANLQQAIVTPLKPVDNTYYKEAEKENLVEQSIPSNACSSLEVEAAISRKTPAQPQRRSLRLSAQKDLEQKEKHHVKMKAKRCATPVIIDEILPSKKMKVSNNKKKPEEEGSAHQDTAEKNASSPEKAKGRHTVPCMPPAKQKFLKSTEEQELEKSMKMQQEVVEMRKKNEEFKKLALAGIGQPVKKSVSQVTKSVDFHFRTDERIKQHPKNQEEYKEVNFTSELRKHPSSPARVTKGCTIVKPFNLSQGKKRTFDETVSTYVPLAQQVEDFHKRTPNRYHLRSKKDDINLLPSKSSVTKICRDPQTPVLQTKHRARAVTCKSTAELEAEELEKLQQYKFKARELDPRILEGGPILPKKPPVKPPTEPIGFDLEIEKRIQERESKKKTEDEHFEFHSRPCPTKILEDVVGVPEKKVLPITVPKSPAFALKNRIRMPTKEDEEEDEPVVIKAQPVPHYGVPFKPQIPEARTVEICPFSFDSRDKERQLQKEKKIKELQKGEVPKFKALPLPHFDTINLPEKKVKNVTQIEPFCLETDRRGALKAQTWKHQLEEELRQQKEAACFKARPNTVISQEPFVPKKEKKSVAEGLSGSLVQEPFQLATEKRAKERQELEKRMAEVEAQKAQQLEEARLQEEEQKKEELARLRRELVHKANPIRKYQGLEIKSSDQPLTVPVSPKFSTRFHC
inactive: [1] -0.014 | [2] -0.008 | [3] 0.032 | [4] -0.022 | [5] -0.013 | [6] 0.019 | [7] 0.001 | [8] -0.005 | [9] -0.026 | [10] 0.006 | [11] 0.024 | [12] -0.01 | [13] 0.003 | [14] -0.006 | [15] 0.036 | [16] -0.005 | [17] -0.008 | [18] 0.062 | [19] 0.001 | [20] -0.01

TBC1D8B (UniProt Q0IIM8)
Chain of UniProt Q0IIM8 (Q0IIM8 whole entry, looked up): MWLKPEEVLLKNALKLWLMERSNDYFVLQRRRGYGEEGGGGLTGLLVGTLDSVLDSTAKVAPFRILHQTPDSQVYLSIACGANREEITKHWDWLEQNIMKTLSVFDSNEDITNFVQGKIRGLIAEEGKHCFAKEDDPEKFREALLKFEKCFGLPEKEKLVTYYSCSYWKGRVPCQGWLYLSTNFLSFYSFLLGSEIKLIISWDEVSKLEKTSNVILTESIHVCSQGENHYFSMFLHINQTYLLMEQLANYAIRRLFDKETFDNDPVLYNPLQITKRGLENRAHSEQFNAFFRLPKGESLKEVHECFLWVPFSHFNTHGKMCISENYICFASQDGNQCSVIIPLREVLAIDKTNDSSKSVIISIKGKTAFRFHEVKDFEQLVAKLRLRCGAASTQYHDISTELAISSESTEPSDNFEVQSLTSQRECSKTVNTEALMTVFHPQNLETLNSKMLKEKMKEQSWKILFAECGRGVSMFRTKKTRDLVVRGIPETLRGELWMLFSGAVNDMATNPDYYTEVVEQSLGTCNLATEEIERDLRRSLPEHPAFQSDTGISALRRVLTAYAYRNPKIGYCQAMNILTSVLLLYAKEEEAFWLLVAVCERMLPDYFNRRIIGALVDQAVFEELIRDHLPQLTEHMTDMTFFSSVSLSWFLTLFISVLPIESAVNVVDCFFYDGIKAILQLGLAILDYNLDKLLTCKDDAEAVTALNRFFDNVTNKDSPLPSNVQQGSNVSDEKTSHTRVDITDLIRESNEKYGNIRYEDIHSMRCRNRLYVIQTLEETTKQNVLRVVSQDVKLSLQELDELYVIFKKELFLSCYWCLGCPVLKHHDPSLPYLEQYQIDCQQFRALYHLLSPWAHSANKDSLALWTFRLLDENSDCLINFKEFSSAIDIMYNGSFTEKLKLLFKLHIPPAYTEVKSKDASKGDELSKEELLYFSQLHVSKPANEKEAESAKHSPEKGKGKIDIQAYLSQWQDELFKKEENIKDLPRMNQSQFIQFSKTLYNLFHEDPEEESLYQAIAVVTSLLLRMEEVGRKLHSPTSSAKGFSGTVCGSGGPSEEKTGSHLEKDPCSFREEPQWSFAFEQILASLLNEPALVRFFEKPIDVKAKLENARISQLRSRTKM
inactive: [1] -0.023 | [2] -0.376 | [3] 0.036 | [4] -0.041 | [5] 0 | [6] 0.01 | [7] 0.01 | [8] 0.017 | [9] 0.063 | [10] 0.001 | [11] 0.044 | [12] -0.039 | [13] -0.049 | [14] -0.017 | [15] 0.031 | [16] -0.072 | [17] 0.006 | [18] 0.016 | [19] -0.056 | [20] -0.051

TPM3 isoform 2 (UniProt P06753)
Chain of UniProt P06753 (P06753 whole entry, looked up): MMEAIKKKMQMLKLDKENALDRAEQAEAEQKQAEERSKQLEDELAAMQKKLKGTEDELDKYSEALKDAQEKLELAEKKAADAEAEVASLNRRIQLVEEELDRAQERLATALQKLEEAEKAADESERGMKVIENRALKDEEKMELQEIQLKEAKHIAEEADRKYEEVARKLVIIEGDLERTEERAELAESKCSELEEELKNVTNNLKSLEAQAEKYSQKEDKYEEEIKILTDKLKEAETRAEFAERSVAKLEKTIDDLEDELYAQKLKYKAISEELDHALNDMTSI
inactive: [1] -0.075 | [2] -0.007 | [3] -0.065 | [4] -0.008 | [5] 0.003 | [6] 0.004 | [7] 0.038 | [8] 0.039 | [9] -0.074 | [10] -0.042 | [11] 0.03 | [12] -0.007 | [13] -0.02 | [14] 0.05 | [15] -0.034 | [16] -0.005 | [17] -0.019 | [18] -0.073 | [19] 0.002 | [20] -0.006

TYMS (UniProt P04818)
Chain of UniProt P04818 (P04818 whole entry, looked up): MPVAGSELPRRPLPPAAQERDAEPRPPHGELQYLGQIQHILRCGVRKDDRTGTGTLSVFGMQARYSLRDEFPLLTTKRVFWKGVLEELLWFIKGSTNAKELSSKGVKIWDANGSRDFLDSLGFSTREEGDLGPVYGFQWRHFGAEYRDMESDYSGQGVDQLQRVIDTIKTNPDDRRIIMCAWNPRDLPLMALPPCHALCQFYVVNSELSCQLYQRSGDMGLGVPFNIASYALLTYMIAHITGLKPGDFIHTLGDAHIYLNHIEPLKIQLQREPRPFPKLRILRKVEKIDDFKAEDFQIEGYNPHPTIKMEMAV
inactive: [1] 0.016 | [2] 0.041 | [3] 0.011 | [4] -0.032 | [5] 0.032 | [6] -0.026 | [7] 0.019 | [8] 0.035 | [9] -0.004 | [10] -0.008 | [11] -0.041 | [12] -0.017 | [13] 0.014 | [14] 0.029 | [15] 0.01 | [16] 0.001 | [17] 0.043 | [18] -0.005 | [19] -0.001 | [20] -0.022

TERF2IP (UniProt Q9NYB0)
Chain of UniProt Q9NYB0 (Q9NYB0 whole entry, looked up): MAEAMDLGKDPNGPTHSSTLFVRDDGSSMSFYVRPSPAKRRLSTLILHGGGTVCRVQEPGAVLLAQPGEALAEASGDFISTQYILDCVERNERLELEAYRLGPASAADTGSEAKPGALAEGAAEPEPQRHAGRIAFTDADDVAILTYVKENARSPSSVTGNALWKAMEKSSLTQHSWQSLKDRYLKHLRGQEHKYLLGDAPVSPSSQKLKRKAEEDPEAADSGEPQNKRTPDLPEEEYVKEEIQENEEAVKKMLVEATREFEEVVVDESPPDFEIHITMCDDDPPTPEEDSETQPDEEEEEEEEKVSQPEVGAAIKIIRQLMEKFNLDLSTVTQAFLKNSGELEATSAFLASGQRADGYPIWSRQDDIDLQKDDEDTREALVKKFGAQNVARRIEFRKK
inactive: [1] -0.003 | [2] 0.025 | [3] 0.03 | [4] -0.054 | [5] -0.023 | [6] -0.001 | [7] 0.005 | [8] 0.019 | [9] 0.029 | [10] 0.009 | [11] 0.02 | [12] -0.012 | [13] 0.025 | [14] -0.049 | [15] -0.047 | [16] 0.004 | [17] -0.004 | [18] -0.008 | [19] -0.005 | [20] 0.003
